About 2,000 (36%) of roughly 5,500 compounds were called active. Roughly 18% stayed inconclusive and do not appear here. No stated cut-off is given here; in the data, active means normalized growth mostly below about 0.91 (no sharp cut-off); inconclusive means no clear call, values can overlap the other calls; inactive means mostly above about 0.92. The list shows a part of the results.
Experiment: chemical genetic growth profiling, strain panel (AID 1159580);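 further: tested at 20 µM; growth read once vehicle control cultures reached saturation at 30 °C; 1 = growth at the plate median or of vehicle wells; lower values mean less growth of the strain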
Details: S. cerevisiae deletion strains, growth OD

Measured: normalized growth

OCc1cc(C(O)CNCCCCCCOCCCCc2ccccc2)ccc1O (centres undefined)
inactive: locus YAL040C, strain CLN3, active compounds read low 1.07 | locus YCL061C, strain MRC1 (second series), active compounds read low 1.01 | locus YDR150W, strain NUM1, active compounds read low 1.01 | locus YDR363W, strain ESC2, active compounds read low 0.995 | locus YER002W, strain NOP16, active compounds read low 1.02 | locus YMR263W, strain SAP30, active compounds read low 1.01 | locus YMR307W, strain GAS1, active compounds read low 0.992 | locus YNL175C, strain NOP13, active compounds read low 1.01 | locus YNL197C, strain WHI3, active compounds read low 1.01 | locus YNL224C, strain SQS1, active compounds read low 1.01 | locus YOR083W, strain WHI5 (second series), active compounds read low 1.01 | locus YPL055C, strain LGE1, active compounds read low 0.983 | locus YPL241C, strain CIN2, active compounds read low 0.997

N/C(Cn1ccc(C(F)(F)F)n1)=N/OS(=O)(=O)c1cccc(Cl)c1Cl
inactive: locus YAR019C, strain CDC15, active compounds read low 0.979 | locus YBL105C, strain PKC1, active compounds read low 0.989 | locus YBR135W, strain CKS1, active compounds read low 0.977 | locus YBR136W, strain MEC1, active compounds read low 0.985 | locus YBR160W, strain CDC28, active compounds read low 0.972 | locus YDL017W, strain CDC7, active compounds read low 0.994 | locus YDL028C, strain MPS1, active compounds read low 0.985 | locus YDL101C, strain DUN1, active compounds read low 0.989 | locus YDL108W, strain KIN28, active compounds read low 0.98 | locus YDL132W, strain cdc53, active compounds read low 0.983 | locus YDL214C, strain PRR2, active compounds read low 1.01 | locus YDR052C, strain DBF4, active compounds read low 0.986 | locus YDR054C, strain cdc34, active compounds read low 0.975 | locus YDR226W, strain ADK1, active compounds read low 0.987 | locus YDR477W, strain SNF1, active compounds read low 0.993 | locus YER123W, strain YCK3, active compounds read low 0.989 | locus YER133W, strain GLC7, active compounds read low 0.995 | locus YFL009W, strain cdc4, active compounds read low 0.988 | locus YFL029C, strain CAK1, active compounds read low 0.979 | locus YFR003C, strain YPI1, active compounds read low 0.985 | locus YFR019W, strain FAB1, active compounds read low 1 | locus YFR028C, strain CDC14, active compounds read low 0.98 | locus YGR040W, strain KSS1, active compounds read low 0.983 | locus YGR052W, strain FMP48, active compounds read low 1.09 | locus YGR092W, strain DBF2, active compounds read low 0.974 | locus YHR030C, strain SLT2, active compounds read low 1.07 | locus YHR079C, strain IRE1, active compounds read low 1.05 | locus YHR082C, strain KSP1, active compounds read low 1.11 | locus YHR205W, strain SCH9, active compounds read low 1.02 | locus YIL147C, strain SLN1, active compounds read low 0.987 | locus YJL095W, strain BCK1, active compounds read low 1.08 | locus YJL128C, strain PBS2, active compounds read low 0.988 | locus YJL157C, strain FAR1, active compounds read low 1 | locus YJR016C, strain ILV3, active compounds read low 0.989 | locus YJR066W, strain TOR1 (second series), active compounds read low 0.982 | locus YJR066W, strain TOR1, active compounds read low 1.12 | locus YKL048C, strain ELM1, active compounds read low 0.984 | locus YKL067W, strain YNK1, active compounds read low 0.994 | locus YKL101W, strain HSL1, active compounds read low 1.01 | locus YKL193C, strain SDS22, active compounds read low 0.983 | locus YKL203C, strain TOR2, active compounds read low 1.06 | locus YLR113W, strain HOG1, active compounds read low 1.04 | locus YLR133W, strain CKI1, active compounds read low 1.01 | locus YLR403W, strain SFP1, active compounds read low 0.992 | locus YML070W, strain DAK1, active compounds read low 1 | locus YMR001C, strain CDC5, active compounds read low 0.983 | locus YMR205C, strain PFK2 (second series), active compounds read low 1 | locus YMR277W, strain FCP1, active compounds read low 0.991 | locus YNL006W, strain LST8, active compounds read low 0.99 | locus YNL020C, strain ARK1, active compounds read low 1.01 | locus YNL161W, strain CBK1, active compounds read low 0.981 | locus YNL183C, strain NPR1, active compounds read low 1.06 | locus YNL207W, strain RIO2, active compounds read low 0.977 | locus YNL222W, strain SSU72, active compounds read low 0.977 | locus YNL307C, strain MCK1 (second series), active compounds read low 0.997 | locus YOL078W, strain AVO1, active compounds read low 0.986 | locus YOL136C, strain PFK27, active compounds read low 1.02 | locus YOR061W, strain CKA2, active compounds read low 1.01 | locus YOR119C, strain RIO1, active compounds read low 1.04 | locus YOR231W, strain MKK1, active compounds read low 1.01 | locus YOR329C, strain SCD5, active compounds read low 0.992 | locus YPL031C, strain PHO85, active compounds read low 0.998 | locus YPL153C, strain RAD53, active compounds read low 0.987 | locus YPL204W, strain HRR25, active compounds read low 0.989 | locus YPL209C, strain IPL1, active compounds read low 0.978 | locus YPL256C, strain CLN2, active compounds read low 1.03 | locus YPR025C, strain CCL1, active compounds read low 0.978 | locus YPR106W, strain ISR1, active compounds read low 0.992 | locus YPR111W, strain DBF20, active compounds read low 0.976 | strain NNK1, active compounds read low 0.998 | strain TSCII, active compounds read low 0.986

From PubChem BioAssay AID1159580 (chemical genetic matrix, 2015)
